Results published in PubChem BioAssay (Tox21).
Where “and” joins values, the source holds several entries; their conditions need not be identical. Identical values can stand only once. Records with an inconclusive call do not appear. Calls of active or inactive are those of the source. Calls come from the whole dose curve; as a rule, active = well fitted curve in the direction sought with a large enough effect in the repeat runs; inconclusive = weak or mixed curves; inactive = no such curve, though single readings can be large; an effect the other way counts as inactive or inconclusive.

Assays:
[1] = qHTS RealTime-Glo MT Cell Viability Assay in HepG2 cells - 40 hour (AID 1224870); note: nearly all actives have a fitted effect of over 50% in size
Method in brief: (§1)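 HepG2 cells mixed with RealTime-Glo MT reagents (NanoLuc plus cell-permeant prosubstrate) were seeded at 600 cells/well, incubated 5 h at 37 C/5% CO2, then pinned with compounds in DMSO; nonlytic luminescence tracked viability during 40 h treatment.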

[2] = A CellTox Green Cytotoxicity Assay to monitor cytotoxicity in HEK293 cells - 40 hour (AID 1224871); note: nearly all actives have a fitted effect of over 45% in size; note: potency is the fitted concentration of half-maximal effect
Method in brief: (§2)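 Cells (HEK293, 600/well) and dye reagent are dispensed together. After 5 h at 37 C, 23 nL compound is pinned in. Plates stay at 37 C for 40 h with fluorescence read at 0h, 8h, 16h, 24h, 32h and 40h.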

[3] = qHTS RealTime-Glo MT Cell Viability Assay in HepG2 cells - 8 hour (AID 1224873); note: nearly all actives have a fitted effect of over 55% in size
Method in brief: as §1

[4] = qHTS RealTime-Glo MT Cell Viability Assay in HEK293 cells - 40 hour (AID 1224874); details: RealTime-Glo luminescence; max response: stronger effect = lower value; note: nearly all actives have a fitted effect of over 50% in size; note: potency is the fitted concentration of half-maximal effect
Method in brief: (§3)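 Real-time viability in HEK293: signal arises when living cells convert a prosubstrate for NanoLuc in the medium, so luminescence tracks viable cell number. Compound (23 nL, DMSO) added 5 h post-seeding; kinetic reads at 0–40 h, 37 C.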

[5] = A CellTox Green Cytotoxicity Assay to monitor cytotoxicity in HepG2 cells - 16 hour (AID 1224876); note: nearly all actives have a fitted effect of over 45% in size
Method in brief: (§4)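 Cells and non-lytic dye reagent are dispensed together (600 HepG2 cells/well) and incubated 5 h before DMSO compound transfer. Kinetic fluorescence is then recorded in the same wells during 40 h at 37 C.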

[6] = qHTS RealTime-Glo MT Cell Viability Assay in HepG2 cells - 32 hour (AID 1224877); note: nearly all actives have a fitted effect of over 55% in size
Method in brief: (§5)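 HepG2 cells were seeded at 600 cells/well together with NanoLuc luciferase and a cell-permeant prosubstrate, preincubated 5 h at 37 C/5% CO2, then pin-dosed with compounds in DMSO. Nonlytic luminescence from viable cells was read at each time point.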

[7] = A CellTox Green Cytotoxicity Assay to monitor cytotoxicity in HepG2 cells - 24 hour (AID 1224878); note: nearly all actives have a fitted effect of over 45% in size; note: potency is the fitted concentration of half-maximal effect
Method in brief: as §4

[8] = A CellTox Green Cytotoxicity Assay to monitor cytotoxicity in HepG2 cells - 40 hour (AID 1224879); note: nearly all actives have a fitted effect of over 40% in size; note: potency is the fitted concentration of half-maximal effect
Method in brief: as §4

[9] = qHTS RealTime-Glo MT Cell Viability Assay in HEK293 cells - 0 hour (AID 1224880); note: top concentration of the series differs between compounds; nearly all actives have a fitted effect of over 45% in size
Method in brief: as §3

[10] = A CellTox Green Cytotoxicity Assay to monitor cytotoxicity in HEK293 cells - 32 hour (AID 1224881); note: nearly all actives have a fitted effect of over 40% in size; note: potency is the fitted concentration of half-maximal effect
Method in brief: as §2

[11] = A CellTox Green Cytotoxicity Assay to monitor cytotoxicity in HepG2 cells - 0 hour (AID 1224882); note: nearly all actives have a fitted effect of over 35% in size
Method in brief: as §4

[12] = A CellTox Green Cytotoxicity Assay to monitor cytotoxicity in HepG2 cells - 32 hour (AID 1224883); note: nearly all actives have a fitted effect of over 50% in size; note: potency is the fitted concentration of half-maximal effect
Method in brief: as §4

[13] = A CellTox Green Cytotoxicity Assay to monitor cytotoxicity in HEK293 cells - 8 hour (AID 1224884); note: nearly all actives have a fitted effect of over 35% in size
Method in brief: as §2

[14] = qHTS RealTime-Glo MT Cell Viability Assay in HepG2 cells - 16 hour (AID 1224885); note: nearly all actives have a fitted effect of over 50% in size
Method in brief: as §5

[15] = qHTS RealTime-Glo MT Cell Viability Assay in HEK293 cells - 8 hour (AID 1224887)
Method in brief: as §3

[16] = A CellTox Green Cytotoxicity Assay to monitor cytotoxicity in HEK293 cells - 16 hour (AID 1224888); note: nearly all actives have a fitted effect of over 35% in size
Method in brief: as §2

[17] = qHTS RealTime-Glo MT Cell Viability Assay in HepG2 cells - 0 hour (AID 1224889); note: nearly all actives have a fitted effect of over 50% in size
Method in brief: as §5

[18] = A CellTox Green Cytotoxicity Assay to monitor cytotoxicity in HEK293 cells - 24 hour (AID 1224875)
Method in brief: as §2

[19] = qHTS RealTime-Glo MT Cell Viability Assay in HEK293 cells - 16 hour (AID 1224872)
Method in brief: (§6)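 HEK293 cells were seeded at 600 cells/well together with NanoLuc luciferase and cell-permeant prosubstrate, preincubated 5 h at 37 C/5% CO2, then given compound in DMSO by pintool. Luminescence from viable-cell prosubstrate reduction was read repeatedly over 40 h.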

[20] = qHTS RealTime-Glo MT Cell Viability Assay in HEK293 cells - 24 hour (AID 1224886)
Method in brief: as §6
% is set by controls: 0 for no effect and ±100 for the full control effect.

ClC1=C(Cl)C(Cl)(Cl)C(Cl)=C1Cl
active: Potency [2] 12.4 µM and 34.7 µM | Potency [4] 34.9 µM | Potency [8] 22 µM | Potency [10] 17.5 µM and 34.7 µM
inactive: Potency [1] | Potency [3] | Potency [5] | Potency [6] | Potency [7] | Potency [9] | Potency [11] | Potency [12] | Potency [13] | Potency [14] | Potency [15] | Potency [16] | Potency [17]

CCCCC(CC)C(=O)OCCOCCOCCOC(=O)C(CC)CCCC (stereo not given)
inactive: Potency [1] | Potency [2] | Potency [3] | max response [4] -28.2% | Potency [18] | Potency [5] | Potency [6] | Potency [7] | Potency [8] | Potency [9] | Potency [10] | Potency [11] | Potency [12] | Potency [13] | Potency [14] | Potency [15] | Potency [16] | Potency [17]

O=[N+]([O-])c1cccc(Cl)c1
inactive: Potency [1] | Potency [2] | Potency [19] | Potency [3] | max response [4] 7.7% | Potency [5] | Potency [6] | Potency [7] | Potency [8] | Potency [9] | Potency [10] | Potency [11] | Potency [12] | Potency [13] | Potency [14] | Potency [20] | Potency [15] | Potency [16] | Potency [17]

CC(C)n1c(/C=C/[C@@H](O)C[C@@H](O)CC(=O)O)c(-c2ccc(F)cc2)c2ccccc21
active: Potency [7] 6.17 µM and 10.7 µM | Potency [8] 4.36 µM and 9.52 µM | Potency [12] 4.36 µM and 9.52 µM
inactive: Potency [1] | Potency [2] | Potency [19] | Potency [3] | max response [4] -22.2% and 0.258% | Potency [5] | Potency [6] | Potency [9] | Potency [11] | Potency [13] | Potency [14] | Potency [20] | Potency [15] | Potency [16] | Potency [17]

O=[N+]([O-])c1cc(N(CCO)CCO)ccc1NCCO
inactive: Potency [1] | Potency [2] | Potency [19] | Potency [3] | max response [4] 0.623% and 8.81% | Potency [5] | Potency [6] | Potency [7] | Potency [8] | Potency [9] | Potency [11] | Potency [12] | Potency [13] | Potency [14] | Potency [20] | Potency [15] | Potency [16] | Potency [17]

O=C(Cl)c1c(Cl)c(Cl)c(C(=O)Cl)c(Cl)c1Cl
inactive: Potency [1] | Potency [2] | Potency [19] | Potency [3] | max response [4] 8.71% and 13.6% | Potency [5] | Potency [6] | Potency [7] | Potency [8] | Potency [9] | Potency [11] | Potency [12] | Potency [13] | Potency [14] | Potency [20] | Potency [15] | Potency [16] | Potency [17]

c1ccc2ccccc2c1
inactive: Potency [1] | Potency [2] | Potency [19] | Potency [3] | max response [4] 0.777% and 7.95% | Potency [5] | Potency [6] | Potency [7] | Potency [8] | Potency [9] | Potency [11] | Potency [12] | Potency [13] | Potency [14] | Potency [20] | Potency [15] | Potency [16] | Potency [17]

CS(=O)(=O)Nc1ccc([N+](=O)[O-])cc1Oc1ccccc1
inactive: Potency [1] | Potency [2] | Potency [19] | Potency [3] | max response [4] -6.51% and 1.07% | Potency [5] | Potency [6] | Potency [7] | Potency [8] | Potency [10] | Potency [11] | Potency [12] | Potency [13] | Potency [14] | Potency [20] | Potency [15] | Potency [16]

CC(C)(C)C1CCC(O)CC1 (stereo not given)
inactive: Potency [1] | Potency [2] | Potency [19] | Potency [3] | max response [4] -21.7% and -6.15% | Potency [5] | Potency [6] | Potency [7] | Potency [8] | Potency [9] | Potency [10] | Potency [11] | Potency [12] | Potency [13] | Potency [14] | Potency [20] | Potency [15] | Potency [16] | Potency [17]

O=C(O)c1cc(-c2ccccc2)nc2ccccc12
inactive: Potency [1] | Potency [2] | Potency [19] | Potency [3] | max response [4] -1.75% and 4.47% | Potency [5] | Potency [6] | Potency [7] | Potency [8] | Potency [9] | Potency [10] | Potency [11] | Potency [12] | Potency [13] | Potency [14] | Potency [20] | Potency [15] | Potency [16] | Potency [17]

O=C1N=C(O)CN1/N=C/c1ccc(-c2ccc([N+](=O)[O-])cc2)o1
inactive: Potency [1] | Potency [2] | Potency [19] | Potency [3] | max response [4] -2.04% | Potency [5] | Potency [6] | Potency [7] | Potency [8] | Potency [9] | Potency [10] | Potency [11] | Potency [12] | Potency [13] | Potency [14] | Potency [20] | Potency [15] | Potency [16] | Potency [17]
